This is an account of results in publication PMC12864922, “TDP-43 directly inhibits mRNA accumulation in neurites through modulation of mRNA stability”.

Sequences and labels used below:
B1: ENSMUSG00000061578.522|Ksr2 (ssRNA)
RNA: GGGAGUUCUACAGUCCGACGAUCGCUUCGAUAUCCGCAUGCUAGGAGCUCUUGCCUAACACACACCAAGCCCCAAGUUCCAUCCCCAGUCCCACACAAACCAGAUAUGAUGGUGUGUGCCUAUGUCCCCCACACACGAGAGAGCUGGAGGCAGGAGGAUCAGAAGUUCAGGGCCAUCCUUAAUCAUACAGUGAGCUUGAGAGCAACCUGGGCUACAUGUGACCCUAAUAACUUUUGUAAAUUCAGCACACUUGGCACCUCACACUCCAUGUCCAUAUACUGCAUGUGCCACACACACACACACCUCUUGCGGUCGCACUAGUGUGGAAUUCUCGGGUGUCAAGG
B2: ENSMUSG00000028439.215|Fam219a (ssRNA)
RNA: GGGAGUUCUACAGUCCGACGAUCGCUUCGAUAUCCGCAUGCUAACCUGGGUUCUGGUCCCAGCCUCGGCAUUCUCCCUGAGCUCCUAAGCAAUUCCCAGGCUUCUCUAGGGCUUCAGUUCUCACAACUGGAAAAUAAAGAGUAGCUGACAUCACCGACAGAGUCUUUUCAUACCAGAAGGAAUUUCUUCACAGGAGUUUCUGCAAAAGACUAUGACAUCUGUGUGUCUGUGGUCUCACGAGGUACCUGGAGGUGUAUGUGCACGGACAUGGGAAGUACGUGAAGAUUUAUUUCGGGAAAAGUGCUCUUGCGGUCGCACUAGUGUGGAAUUCUCGGGUGUCAAGG
B3: ENSMUSG00000022095.99|Fam160b2 (ssRNA)
RNA: GGGAGUUCUACAGUCCGACGAUCGCUUCGAUAUCCGCAUGCUAGCCCCCUCUUCCUGCUCUACCCUCCUGGAGGCUGUUGCAAAAUUCCCAACUGCCUCCUGGCAGAGGCCCAAAGUAUGCUCUGCGCCCAGGCGGGGGCAGCUGCUAACAAGAGCCCUGGCGCAGCUGCAGCCAGGGCAGGCGAGAGCCUUGGAGCUGGGUGCCAGGCUCCAGCUCCAGCUCCAGCUGGUUCCUCUCUGGCGCCUUCUGAACCCGUCUCAGCAAGUCCGAAACACCUGGGCAGAGAGGUCAUUGACCAGGGACUCUUGCGGUCGCACUAGUGUGGAAUUCUCGGGUGUCAAGG
B4: ENSMUSG00000031028.626|Tub (ssRNA)
RNA: GGGAGUUCUACAGUCCGACGAUCGCUUCGAUAUCCGCAUGCUAUUAGGGUAAAUGAAAGUUAGUCCUGGCUCUCAUCACCACCUUUCCUAGCUCAUCACUGUGCCUUCUUUCUUCCCUAAGAAAGACAAUGCACCCCUCUCUUCUGUUCUCCUGCCCCUUCGCCCCCACUGAGGUCCAGGUAGAGCAGAUGAGGCUGAAAUGUAGAGUGUUCUAUAGAGCAUCUCAGUAGCAUAGAAGGAGAAGCCCAGCUCCAACCUCCUGGACCCCAUACUGGUGACCAGCUUGGUGAGGACAGGCAAAAUCUCUUGCGGUCGCACUAGUGUGGAAUUCUCGGGUGUCAAGG
B5: ENSMUSG00000004113.212|Cacna1b (ssRNA)
RNA: GGGAGUUCUACAGUCCGACGAUCGCUUCGAUAUCCGCAUGCUAGCUCAGAGCAGCACGGGGGCUUGUGUCUUAGGGACAUUGACAGUGUCCAUCAGCAUGUCAGAGAAGCAGCUGUAGUGCCCGUGUUUCUCCCUGAGUCAUGGGUUCUGAAGAAGCCAGAGCGGCACAAUGCGUGCUUGCAUGAGGCACUUUCAGCCUUUUUAAAUCUGACUCUCAGGGAUGGGAUGCCUGCCAAGUAGGGUGUAAUCUCUGUUGUGUUUUUAAAACAACAACAACAAAAUAAAACAAAAAAAAAAAACCUACUCUUGCGGUCGCACUAGUGUGGAAUUCUCGGGUGUCAAGG
B6: ENSMUSG00000061578.1091|Ksr2|55:59 (ssRNA)
RNA: GGGAGUUCUACAGUCCGACGAUCGCUUCGAUAUCCGCAUGCUACAACCAUGAAAAUAGAGGUUUGUAAUGUACAGAAGGCUGGGGGAGCUUUCAGGGCACACGCCAGUUAUGUACAGAUGUGAAGCUGAGGUCUGAAGGAAAUGGAGGAAGUAGGAAGAUCAGACUGGUUGAAUUAGAAGUCUGUCACUCUAGGUGCUAAGUGACCUUGGACCCAGUCAGUUCUUGGAUUUCUGUUGUAGCCCAGGCUAGCCUCGAACCCUUGAUCCUCCUGUUCCUGGUAGAGAAACAGCCACUAAAUGGUGCUCUUGCGGUCGCACUAGUGUGGAAUUCUCGGGUGUCAAGG
B7: ENSMUSG00000004113.162|Cacna1b (ssRNA)
RNA: GGGAGUUCUACAGUCCGACGAUCGCUUCGAUAUCCGCAUGCUAGGUUUUCAGUCACAACACUUUCACUGUUUGUCAUUUCUAUGUAGUUGAUCUAGAAAAAGCAGAAAUCAAAACAGGAAAGGAAAUGUUUGUGUAACUUUAAAAAAAAAGUCAACAUGUAGGAAGGUCUCCAUUUUGCAUUGUUUCUGUGUCUUGUAUGCAAUGUUCCUGUAUGUUUCUACCCUGCCUGGGAUGUCCCCAAUGACCCUGGCUCCUCUGCUCAACCAAGUGCCUGAUCUCUGGCUCUGAGCAUCGUGGAUGAGCUCUUGCGGUCGCACUAGUGUGGAAUUCUCGGGUGUCAAGG
B8: ENSMUSG00000029636.179|Wasf3 (ssRNA)
RNA: GGGAGUUCUACAGUCCGACGAUCGCUUCGAUAUCCGCAUGCUACCCCUCCUGAAGCACAGCUCUCUUCUCUCCUGUUGUCGGCACAUUUUCAAUUUUAAAAAGUACCUCACAAGAUAAACUUGAUUCAGCCAGUUGCCCGGGCAGAGACCUGACUUCCCCUCUCCUGCCCUGAUCCUUUUUACCAAAUGGCGAUUCCAUAGUCCUGGCUGAGGCAGGGGCUCAAAGUCCAGUGUCUGCUUUGCAAUUCUGGAAGGACAGCUGCUUAUUUAAAUAAGUCUGUGAUAUCCGCAGGCUUGGGUUACCUCUUGCGGUCGCACUAGUGUGGAAUUCUCGGGUGUCAAGG
B9: ENSMUSG00000061578.745|Ksr2 (ssRNA)
RNA: GGGAGUUCUACAGUCCGACGAUCGCUUCGAUAUCCGCAUGCUACAUCUCUGGCUCUUUGUUUCCACUCUGGCCCAAGUUUGAGUCUCCAUAUGGGCCCUUCCUGUCCUCAUGCCCUGCCUGUCUUCAUUCCACCCAUCCACCCUCCUAAGGAUUGGUCUUGUUCCGAGAGUGAUCCUGGUAACGCCAAGCCUCCCUCUGCCCCUGUGUUGGCUUCUGUGACGGACUACCACACACCAAGAGGUUUUUCACAGUGAAGAUGUAUGCUCUCACCAUCCUACAGAUGCAAAGACCAAACACAAAGUCUCUUGCGGUCGCACUAGUGUGGAAUUCUCGGGUGUCAAGG

In all, about 9,900 sequences were measured (“r (bound/input frequency ratio)”: median about 0.7, highest 2% from about 6.5 on). Only a selection was taken, and the highest values are over-represented in it overall.

Chain of TDP-43 (Q13148 whole entry): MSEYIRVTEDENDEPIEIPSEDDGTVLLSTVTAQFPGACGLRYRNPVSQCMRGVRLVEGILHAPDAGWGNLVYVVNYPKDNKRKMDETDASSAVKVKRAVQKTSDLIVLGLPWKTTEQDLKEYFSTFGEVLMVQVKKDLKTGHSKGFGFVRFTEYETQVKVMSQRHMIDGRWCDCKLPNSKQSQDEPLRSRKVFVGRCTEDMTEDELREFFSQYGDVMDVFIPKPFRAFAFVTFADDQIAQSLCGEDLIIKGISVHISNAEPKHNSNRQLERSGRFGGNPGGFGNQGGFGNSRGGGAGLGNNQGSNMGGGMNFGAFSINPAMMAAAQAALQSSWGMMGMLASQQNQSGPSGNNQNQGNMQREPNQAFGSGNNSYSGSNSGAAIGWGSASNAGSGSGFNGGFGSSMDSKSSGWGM

For this test, the target named is TDP-43 (Homo sapiens, UniProt Q13148 1-414). In words: RNA Bind-n-Seq with designed 260-mer pool; 25 mM Tris-HCl, 150 mM KCl, 3 mM MgCl2, BSA (printed 500 mg/mL), 20 units/mL SUPERase IN; pH not stated; 500 nM RNA pool, 1 h, 4 C; TDP-43 5, 50, 500 nM; high values mean tight binding. Conditions: protein: recombinant; tags: SBP (GST cleaved off with PreScission; pGEX-GST-SBP). The procedure, abridged:
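For each oligo, R gives binding as its mapped-read-normalized abundance after pulldown divided by its abundance in input. Bead-captured SBP-tagged TDP-43 (5, 50 or 500 nM) was incubated with 500 nM of an in vitro-transcribed 260-nt 3′ UTR oligo pool for 1 h at 4 °C in 25 mM Tris-HCl, 150 mM KCl, 3 mM MgCl2, BSA and SUPERase IN on streptavidin beads. Washed, biotin-eluted RNA was reverse transcribed, PCR-amplified and sequenced.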
For B1, the binding signal was 2.82 R (bound/input frequency ratio).
To B2 belongs 1.67 R (bound/input frequency ratio); to B3, 0.917 R (bound/input frequency ratio); to B4, 0.915 R (bound/input frequency ratio).
With B5, the binding signal is 0.697 R (bound/input frequency ratio).
Turning to B6, the binding signal is 0.848 R (bound/input frequency ratio).
Regarding B7, the binding signal was 1.13 R (bound/input frequency ratio).
Consider B8, for which the binding signal was 0.495 R (bound/input frequency ratio).
For the molecule B9, the binding signal is 1.1 R (bound/input frequency ratio).
